About 8,800 targets were measured; listed, in parts, are those with a hit and a random draw of the rest. About 0.5% of all pairs of compound and target were hits.
How the values were obtained:
Experiment in all cases: log2 fold change, soluble protein after heating vs DMSO (PISA); higher = thermal stabilisation; K562 lysate, 10 uM; active = over 0.2 and 3.5 SD of the protein, either way, in both replicates (recomputed)
[1] = compound: CN1CC[C@H](c2c(O)cc(O)c3c(=O)cc(-c4ccccc4Cl)oc23)[C@H](O)C1 [alvocidib]
Method in brief: (§1)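 Quantification was by TMTpro 16plex LC-MS/MS with equalised channel sums, applied to the supernatant after 21,000xg for 90 min. Samples were crude K562 extract at 1 mg/mL protein in PBS pH 7.4 with 1 mM MgCl2, treated with 10 μM compound for 30 min, heated for 3 min across 48°C-58°C, pooled and brought to 0.5% NP-40 at 4°C. Values are log-two fold changes in thermal stability relative to solvent controls, from duplicates.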

[2] = compound: CN1CCc2c(c3ccccc3n2Cc2ccc(C(=O)NO)cc2)C1 [Tubastatin A]
Method in brief: as §1

[3] = compound: CNC(=O)C1=CC=CC=C1NC2=NC(=NC=C2Cl)NC3=C(C=C(C=C3)N4CCOCC4)OC
Method in brief: as §1

[4] = compound: CNC(=O)c1ccc(Nc2ncc(C(F)(F)F)c(NCc3nccnc3N(C)S(C)(=O)=O)n2)cc1 [defactinib]
Method in brief: as §1

[5] = compound: CNc1nc(-c2ccc3c(N)n[nH]c3c2)cc(N2C[C@@H](C(=O)NC3CCCCC3)CC[C@H]2C)n1
Method in brief: as §1

[6] = compound: COC(=O)N[C@@H](C)CNc1nccc(-c2cn(C(C)C)nc2-c2cc(Cl)cc(NS(C)(=O)=O)c2F)n1 [encorafenib]
Method in brief: as §1

[7] = compound: COC(=O)[C@H](CCSC)NC(=O)C1=C(C=C(C=C1)NC[C@H](CS)N)C2=CC=CC=C2
Method in brief: as §1

[8] = compound: COc1cc(Nc2ncc3c(n2)-c2ccc(Cl)cc2C(c2c(F)cccc2OC)=NC3)ccc1C(=O)O [alisertib]
Method in brief: as §1

[9] = compound: COc1cc2nc(-c3cc(F)ccc3O)nc(N[C@@H]3CNC[C@H]3C(C)(C)O)c2cc1OC
Method in brief: as §1

[10] = compound: COc1cc2ncnc(Nc3ccc(F)c(Cl)c3)c2cc1OCCCN1CCOCC1 [gefitinib]
Method in brief: as §1

Measured: log2 fold change

KLC4 isoform 3 (UniProt Q9NSK0)
inactive: [1] -0.01 | [2] -0.091 | [3] -0.008 | [4] 0.014 | [5] -0.084 | [6] 0.014 | [7] 0.007 | [8] 0.014 | [9] 0.014 | [10] -0.028

MCCC1 (UniProt Q96RQ3)
inactive: [1] 0.063 | [2] -0.036 | [3] 0.003 | [4] -0.002 | [5] -0.025 | [6] 0.012 | [7] -0.057 | [8] 0 | [9] 0.001 | [10] 0.017

MRPL19 (UniProt P49406)
inactive: [1] -0.056 | [2] -0.119 | [3] -0.036 | [4] -0.005 | [5] -0.052 | [6] -0.003 | [7] 0.042 | [8] 0.037 | [9] -0.03 | [10] 0.043

L3HYPDH (UniProt Q96EM0)
Sequence of UniProt Q96EM0 (Q96EM0 whole entry, looked up): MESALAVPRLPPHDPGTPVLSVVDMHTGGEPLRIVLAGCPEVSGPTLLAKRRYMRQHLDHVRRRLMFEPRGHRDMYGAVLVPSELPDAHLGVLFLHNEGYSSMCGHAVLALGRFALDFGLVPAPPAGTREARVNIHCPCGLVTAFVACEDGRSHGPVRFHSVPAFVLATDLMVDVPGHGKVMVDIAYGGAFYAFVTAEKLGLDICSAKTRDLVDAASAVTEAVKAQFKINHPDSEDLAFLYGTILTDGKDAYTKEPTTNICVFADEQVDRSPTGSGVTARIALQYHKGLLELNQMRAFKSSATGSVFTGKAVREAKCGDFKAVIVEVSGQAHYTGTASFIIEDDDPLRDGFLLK
inactive: [1] 0.023 | [2] -0.052 | [3] 0.005 | [4] -0.012 | [5] 0.022 | [6] -0.017 | [7] 0.039 | [8] -0.019 | [9] -0.005 | [10] -0.013

MRPL46 (UniProt Q9H2W6)
inactive: [1] 0.125 | [2] -0.097 | [3] 0.28 | [4] 0.051 | [5] 0.058 | [6] -0.032 | [7] 0 | [8] 0.02 | [9] -0.045 | [10] 0.041

MIF (UniProt P14174)
Sequence of UniProt P14174 (P14174 whole entry, looked up): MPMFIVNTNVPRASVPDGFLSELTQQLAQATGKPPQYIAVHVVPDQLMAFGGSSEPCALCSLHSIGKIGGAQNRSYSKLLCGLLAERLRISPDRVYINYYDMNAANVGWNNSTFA
active: [2] 0.545
inactive: [1] -0.109 | [3] 0.103 | [4] -0.05 | [5] -0.145 | [6] -0.028 | [7] -0.013 | [8] 0.005 | [9] -0.006 | [10] 0.068

MARK2 (UniProt E9PC69)
inactive: [1] -0.032 | [2] -0.049 | [3] -0.187 | [4] -0.087 | [5] 0.056 | [6] 0.181 | [7] 0.211 | [8] 0.021 | [9] 0.01 | [10] -0.03

MIPEP (UniProt Q99797)
Sequence of UniProt Q99797 (Q99797 whole entry, looked up): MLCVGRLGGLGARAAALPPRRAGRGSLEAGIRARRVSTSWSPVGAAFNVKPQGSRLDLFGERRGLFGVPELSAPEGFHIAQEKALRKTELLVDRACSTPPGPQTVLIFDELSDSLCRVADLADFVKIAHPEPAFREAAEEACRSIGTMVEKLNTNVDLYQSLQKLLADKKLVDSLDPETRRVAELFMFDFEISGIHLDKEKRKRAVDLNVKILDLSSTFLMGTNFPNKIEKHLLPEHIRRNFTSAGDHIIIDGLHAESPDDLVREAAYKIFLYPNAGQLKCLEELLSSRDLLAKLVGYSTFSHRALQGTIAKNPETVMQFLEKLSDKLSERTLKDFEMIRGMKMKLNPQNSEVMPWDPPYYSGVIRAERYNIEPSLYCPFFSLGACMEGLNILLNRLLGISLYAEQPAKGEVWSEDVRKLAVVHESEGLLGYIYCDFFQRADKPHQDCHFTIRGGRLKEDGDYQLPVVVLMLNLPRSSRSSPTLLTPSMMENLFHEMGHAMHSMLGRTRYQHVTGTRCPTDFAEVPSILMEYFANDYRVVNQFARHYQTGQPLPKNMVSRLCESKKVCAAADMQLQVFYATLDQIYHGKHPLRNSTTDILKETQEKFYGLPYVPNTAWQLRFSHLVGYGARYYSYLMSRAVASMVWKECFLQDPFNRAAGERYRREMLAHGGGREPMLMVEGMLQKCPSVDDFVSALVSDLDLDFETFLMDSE
inactive: [1] 0.027 | [2] 0.011 | [3] -0.03 | [4] 0.025 | [5] -0.067 | [6] -0.012 | [7] 0.154 | [8] -0.038 | [9] -0.009 | [10] -0.007

LARP4B (UniProt Q92615)
inactive: [1] 0.001 | [2] -0.118 | [3] 0.005 | [4] 0.023 | [5] -0.027 | [6] 0.024 | [7] 0.015 | [8] 0.025 | [9] -0.013 | [10] -0.006

MAP2K1 (UniProt Q02750)
Sequence of UniProt Q02750 (Q02750 whole entry, looked up): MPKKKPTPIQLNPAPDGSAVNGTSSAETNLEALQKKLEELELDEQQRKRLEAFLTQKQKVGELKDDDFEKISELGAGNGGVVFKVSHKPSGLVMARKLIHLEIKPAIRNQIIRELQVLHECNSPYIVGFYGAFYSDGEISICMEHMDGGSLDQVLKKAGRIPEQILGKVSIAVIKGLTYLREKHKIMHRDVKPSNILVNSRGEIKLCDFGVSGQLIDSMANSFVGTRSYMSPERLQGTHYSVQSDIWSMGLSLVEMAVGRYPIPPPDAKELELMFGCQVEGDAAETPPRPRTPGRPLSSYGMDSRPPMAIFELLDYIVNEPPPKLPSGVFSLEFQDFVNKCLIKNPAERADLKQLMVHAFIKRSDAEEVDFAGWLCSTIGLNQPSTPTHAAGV
inactive: [1] 0.06 | [2] -0.011 | [3] 0.066 | [4] 0.013 | [5] 0.028 | [6] -0.07 | [7] -0.063 | [8] -0.036 | [9] 0.021 | [10] 0.029

LIMK2 isoform 3 (UniProt P53671)
Sequence of UniProt P53671 (P53671 whole entry, looked up): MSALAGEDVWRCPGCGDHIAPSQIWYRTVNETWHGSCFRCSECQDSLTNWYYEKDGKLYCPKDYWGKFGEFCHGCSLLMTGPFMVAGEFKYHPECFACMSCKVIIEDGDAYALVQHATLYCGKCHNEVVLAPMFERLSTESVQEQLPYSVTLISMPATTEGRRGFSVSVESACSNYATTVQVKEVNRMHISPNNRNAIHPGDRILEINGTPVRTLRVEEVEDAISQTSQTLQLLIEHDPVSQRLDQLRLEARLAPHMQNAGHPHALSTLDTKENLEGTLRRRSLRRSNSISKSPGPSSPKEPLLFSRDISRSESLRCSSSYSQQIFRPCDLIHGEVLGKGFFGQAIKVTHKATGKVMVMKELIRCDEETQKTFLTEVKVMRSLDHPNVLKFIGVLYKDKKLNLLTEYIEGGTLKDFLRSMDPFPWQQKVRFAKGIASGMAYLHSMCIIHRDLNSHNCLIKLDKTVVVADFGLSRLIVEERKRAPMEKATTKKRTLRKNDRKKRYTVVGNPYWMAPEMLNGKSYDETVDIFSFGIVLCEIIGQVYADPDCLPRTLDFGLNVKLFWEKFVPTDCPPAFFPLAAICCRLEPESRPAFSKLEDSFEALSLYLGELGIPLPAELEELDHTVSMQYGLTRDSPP
inactive: [1] -0.002 | [2] 0.02 | [3] 0.068 | [4] -0.026 | [5] 0.102 | [6] 0.204 | [7] -0.189 | [8] 0.031 | [9] 0.033 | [10] -0.141

KSR1 (UniProt Q8IVT5)
inactive: [1] 0.214 | [2] -0.086 | [3] -0.042 | [4] -0.045 | [5] -0.038 | [6] 0.075 | [7] 0.257 | [8] 0.028 | [9] 0.115 | [10] -0.016

LIG3 (UniProt P49916)
inactive: [1] -0.017 | [2] -0.142 | [3] 0.007 | [4] 0.006 | [5] -0.002 | [6] 0.023 | [7] 0.121 | [8] -0.009 | [9] -0.008 | [10] -0.015

MLLT11 (UniProt Q13015)
inactive: [1] 0.056 | [2] -0.052 | [3] 0.108 | [4] 0.086 | [5] -0.019 | [6] 0.138 | [7] 0.099 | [8] 0.115 | [9] 0.067 | [10] 0.023

MBLAC2 (UniProt Q68D91)
Sequence of UniProt Q68D91 (Q68D91 whole entry, looked up): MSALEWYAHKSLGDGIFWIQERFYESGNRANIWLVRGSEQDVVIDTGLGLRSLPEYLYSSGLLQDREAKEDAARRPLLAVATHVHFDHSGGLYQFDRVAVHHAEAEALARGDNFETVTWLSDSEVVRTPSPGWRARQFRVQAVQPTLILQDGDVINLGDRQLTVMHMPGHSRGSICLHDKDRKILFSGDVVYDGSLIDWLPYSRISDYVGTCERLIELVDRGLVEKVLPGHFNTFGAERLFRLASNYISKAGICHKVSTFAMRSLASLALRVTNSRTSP
inactive: [1] -0.011 | [2] 0.033 | [3] 0.041 | [4] 0.059 | [5] -0.096 | [6] 0.06 | [7] -0.003 | [8] 0.005 | [9] 0.013 | [10] 0.033

LAS1L (UniProt Q9Y4W2)
inactive: [1] -0.015 | [2] -0.127 | [3] -0.024 | [4] -0.02 | [5] 0.016 | [6] -0.04 | [7] 0.06 | [8] -0.011 | [9] 0.01 | [10] -0.013

MLH1 (UniProt P40692)
Sequence of UniProt P40692 (P40692 whole entry, looked up): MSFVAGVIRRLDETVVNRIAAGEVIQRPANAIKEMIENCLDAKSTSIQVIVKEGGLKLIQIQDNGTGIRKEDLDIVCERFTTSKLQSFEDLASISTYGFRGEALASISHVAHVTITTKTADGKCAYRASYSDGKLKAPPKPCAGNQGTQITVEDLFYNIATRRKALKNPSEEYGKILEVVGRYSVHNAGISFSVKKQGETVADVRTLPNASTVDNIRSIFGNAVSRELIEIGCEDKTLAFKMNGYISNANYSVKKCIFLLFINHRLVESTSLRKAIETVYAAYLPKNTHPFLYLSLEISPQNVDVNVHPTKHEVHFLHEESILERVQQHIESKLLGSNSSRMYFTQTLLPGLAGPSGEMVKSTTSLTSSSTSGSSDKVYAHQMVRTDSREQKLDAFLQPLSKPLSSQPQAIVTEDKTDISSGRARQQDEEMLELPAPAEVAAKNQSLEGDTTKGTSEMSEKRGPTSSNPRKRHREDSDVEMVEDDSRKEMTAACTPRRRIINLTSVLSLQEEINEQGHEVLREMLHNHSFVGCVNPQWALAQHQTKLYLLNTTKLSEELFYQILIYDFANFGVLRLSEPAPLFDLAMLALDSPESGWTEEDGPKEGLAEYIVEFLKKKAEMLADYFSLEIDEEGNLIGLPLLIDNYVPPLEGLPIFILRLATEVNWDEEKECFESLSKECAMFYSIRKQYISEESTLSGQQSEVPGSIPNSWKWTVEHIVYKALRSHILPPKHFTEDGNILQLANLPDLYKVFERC
inactive: [1] 0.011 | [2] -0.167 | [3] -0.039 | [4] 0.004 | [5] -0.013 | [6] 0.044 | [7] 0.129 | [8] -0.01 | [9] 0.048 | [10] -0.053

MGST1 (UniProt P10620)
Sequence of UniProt P10620 (P10620 whole entry, looked up): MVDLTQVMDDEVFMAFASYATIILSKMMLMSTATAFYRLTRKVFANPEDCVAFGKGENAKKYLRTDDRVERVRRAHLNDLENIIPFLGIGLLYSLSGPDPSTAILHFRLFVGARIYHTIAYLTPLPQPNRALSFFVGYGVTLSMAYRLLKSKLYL
inactive: [1] 0.033 | [2] -0.011 | [3] 0.07 | [4] 0.02 | [5] 0.038 | [6] 0.007 | [7] 0.001 | [8] 0.009 | [9] 0.023 | [10] -0.066

MAT2B (UniProt Q9NZL9)
inactive: [1] -0.028 | [2] 0.063 | [3] -0.013 | [4] 0.003 | [5] -0.01 | [6] -0.009 | [7] -0.006 | [8] 0.032 | [9] 0.016 | [10] -0.006

LYN (UniProt P07948)
inactive: [1] 0.026 | [2] -0.046 | [3] 0.203 | [4] 0.076 | [5] -0.092 | [6] -0.01 | [7] -0.072 | [8] 0.171 | [9] 0.26 | [10] -0.006

MAPKAPK3 (UniProt Q16644)
inactive: [1] 0.038 | [2] -0.125 | [3] 0.015 | [4] 0.033 | [5] -0.11 | [6] -0.015 | [7] 0.055 | [8] -0.055 | [9] 0.006 | [10] 0.148

LSM8 (UniProt O95777)
inactive: [1] -0.012 | [2] 0.018 | [3] 0.007 | [4] 0.048 | [5] -0.028 | [6] 0.032 | [7] -0.076 | [8] -0.026 | [9] 0.005 | [10] 0.046

LRWD1 (UniProt Q9UFC0)
inactive: [1] 0.027 | [2] -0.2 | [3] -0.049 | [4] 0.059 | [5] -0.051 | [6] 0.01 | [7] 0.11 | [8] -0.001 | [9] 0.017 | [10] -0.024

LLGL1 (UniProt Q15334)
inactive: [1] 0.026 | [2] -0.105 | [3] 0.032 | [4] -0.013 | [5] -0.034 | [6] 0.052 | [7] 0.108 | [8] -0.032 | [9] 0.121 | [10] -0.065

KIF4A (UniProt O95239)
inactive: [1] 0.006 | [2] -0.145 | [3] 0.022 | [4] 0.006 | [5] 0.005 | [6] -0.014 | [7] 0.154 | [8] -0.041 | [9] -0.035 | [10] -0.018

MAP4 (UniProt P27816)
Sequence of UniProt P27816 (P27816 whole entry, looked up): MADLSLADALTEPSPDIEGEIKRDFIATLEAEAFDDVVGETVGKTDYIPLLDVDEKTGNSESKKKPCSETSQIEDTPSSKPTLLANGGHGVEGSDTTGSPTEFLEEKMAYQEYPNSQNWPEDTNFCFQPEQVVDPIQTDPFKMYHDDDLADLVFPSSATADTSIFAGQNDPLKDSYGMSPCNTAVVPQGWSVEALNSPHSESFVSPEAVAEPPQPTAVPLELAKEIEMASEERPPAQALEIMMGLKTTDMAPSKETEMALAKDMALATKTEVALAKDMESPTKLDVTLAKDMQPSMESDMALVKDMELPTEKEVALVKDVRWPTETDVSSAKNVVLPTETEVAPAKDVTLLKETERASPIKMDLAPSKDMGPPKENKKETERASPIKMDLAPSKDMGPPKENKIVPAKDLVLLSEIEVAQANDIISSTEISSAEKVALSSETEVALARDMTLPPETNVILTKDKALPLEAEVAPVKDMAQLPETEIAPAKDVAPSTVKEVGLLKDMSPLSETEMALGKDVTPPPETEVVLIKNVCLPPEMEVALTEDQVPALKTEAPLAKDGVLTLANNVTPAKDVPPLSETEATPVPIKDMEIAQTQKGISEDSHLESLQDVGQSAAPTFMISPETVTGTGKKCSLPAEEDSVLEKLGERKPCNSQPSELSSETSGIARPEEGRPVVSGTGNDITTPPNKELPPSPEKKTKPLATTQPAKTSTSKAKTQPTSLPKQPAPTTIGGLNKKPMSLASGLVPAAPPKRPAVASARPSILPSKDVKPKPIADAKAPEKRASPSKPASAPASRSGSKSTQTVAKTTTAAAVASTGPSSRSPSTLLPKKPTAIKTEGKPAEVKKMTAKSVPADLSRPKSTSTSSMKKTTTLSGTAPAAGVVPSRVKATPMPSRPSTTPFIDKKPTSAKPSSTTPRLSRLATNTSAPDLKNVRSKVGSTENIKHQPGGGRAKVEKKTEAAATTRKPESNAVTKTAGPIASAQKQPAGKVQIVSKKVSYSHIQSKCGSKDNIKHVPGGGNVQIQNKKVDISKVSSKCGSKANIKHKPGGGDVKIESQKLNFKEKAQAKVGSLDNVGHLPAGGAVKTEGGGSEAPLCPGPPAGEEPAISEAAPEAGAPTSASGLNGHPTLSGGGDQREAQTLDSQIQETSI
inactive: [1] -0.023 | [2] 0.043 | [3] 0.016 | [4] -0.02 | [5] 0.037 | [6] -0.024 | [7] -0.031 | [8] -0.007 | [9] 0.014 | [10] -0.02

KNL1 (UniProt Q8NG31)
inactive: [1] -0.008 | [2] -0.073 | [3] 0.024 | [4] -0.007 | [5] 0.018 | [6] 0.043 | [7] 0.055 | [8] -0.032 | [9] 0.004 | [10] 0.008

MFF isoform 2 (UniProt Q9GZY8)
inactive: [1] -0.046 | [2] -0.038 | [3] -0.052 | [4] 0.027 | [5] 0.024 | [6] 0.068 | [7] -0.113 | [8] 0.042 | [9] -0.075 | [10] 0.048

MAPK14 isoform 2 (UniProt Q16539)
Sequence of UniProt Q16539 (Q16539 whole entry, looked up): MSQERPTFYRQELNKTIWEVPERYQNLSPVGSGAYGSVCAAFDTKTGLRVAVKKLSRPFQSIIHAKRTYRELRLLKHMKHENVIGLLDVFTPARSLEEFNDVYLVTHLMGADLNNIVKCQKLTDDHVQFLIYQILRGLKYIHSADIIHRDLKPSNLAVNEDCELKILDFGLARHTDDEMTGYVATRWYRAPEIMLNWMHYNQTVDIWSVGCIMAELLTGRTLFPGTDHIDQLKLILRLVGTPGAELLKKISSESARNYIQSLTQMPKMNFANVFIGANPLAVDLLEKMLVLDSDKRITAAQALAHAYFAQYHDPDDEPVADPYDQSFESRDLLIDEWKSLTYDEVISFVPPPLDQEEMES
inactive: [1] 0.154 | [2] -0.121 | [3] 0.299 | [4] 0.01 | [5] -0.041 | [6] 0.454 | [7] 0.257 | [8] -0.065 | [9] -0.004 | [10] 0.144

Source: the supplement of paper PMC10849652
